# From PubChem BioAssay (NCI)
# About 83,000 compounds went through this panel and 20% of them were active in at least one assay; those are over-represented in the sample as a whole.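 The test compound was applied at a single concentration to cells in 96-well plates for 48 hours, and percent growth was recorded.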 Values without a mark were called inactive. Active and inactive are the calls of the source. How the source made its calls: active means growth percent below 10; inactive means the rest.
# Test system: MDA-MB-468 breast
# Experiment: NCI-60 one-dose screen, 48 h (100 = growth as untreated, 0 = no growth, -100 = all killed)
# Conditions: 10 µM unless noted
row,SMILES,growth
1,COc1ccc(-c2nnc(SCC(=O)N3CCN(c4cc5c(cc4F)c(=O)c(C(=O)O)cn5C4CC4)CC3)o2)cc1OC,96.4%
2,CCOC(=O)c1c(C)nc2c(c1N)/C(=C/c1ccc[nH]1)C(=O)N2Cc1ccc(C(F)(F)F)cc1,58.7%
3,Cc1ccc2[nH]c(=O)cc(-n3nncc3COc3ccc(C=O)cc3)c2c1,114%
4,COc1cc2oc(-c3cccc(C(=O)Nc4ccccc4)c3)cc(=O)c2c(O)c1OC,69.4%
5,COc1cc(-c2cc(/C=C3\C(=O)Nc4cc(Cl)ccc43)[nH]n2)cc(OC)c1OC,58.3%
6,CO/N=C(/C(=O)NC1C(=O)N2C(C(=O)O)=C(COC(N)=O)CSC12)c1ccco1 (stereo not given),109%
7,O=C(NC1=CC(=O)c2ccccc2C1=O)c1ccccc1,-91% (active)
8,Nc1ccc(Br)cn1,93.6%
9,O=c1ccc2nc(-c3ccccn3)nn(-c3ccccc3)c-2c1,-32.1% (active)
10,CCOC(=O)c1c(Nc2ccccc2)nn2c(-c3ccc(Br)cc3)ccnc12,67.5%
11,Cc1ccc(S(=O)(=O)Nc2ccc(-c3cc(-c4cccc(F)c4)c(C#N)c(=O)[nH]3)cc2)cc1,67.9%
12,NC(=NCCCC1(c2ccccc2)CCCC1)Nc1ccc(Cl)cc1,-83.1% (active)
13,CC(C)CC(=O)Nc1n[nH]c2c1CN(C(=O)C1CCN(C)CC1)C2(C)C,-44.3% (active)
14,COc1cc2ncnc(Nc3ccc(O)cc3)c2cc1OC,17.6%
15,Cc1ccc(S(=O)(=O)n2cc(-c3csc(-c4cn(C)c5ncccc45)n3)c3ccccc32)cc1,38.6%
16,C=C(C(=O)c1ccccc1)C(NC(C)(C)C)c1ccccc1 (stereo not given),-37.3% (active)
17,CCCCN(CCCC)CCCNc1c2c(nc3ccc(Cl)cc13)CCCC2,114%
18,COc1cc(C2=NN(C(C)=O)C(c3ccc(OC(C)=O)cc3OC(C)=O)O2)c(OC(C)=O)c2ccccc12 (stereo not given),-9.39% (active)
19,COc1ncnc2c1ncn2C/C(Br)=C(\Br)CCl,16.9%
20,CCOc1ccc(/C=N\N2CCCCCC2)cc1OCC,111%

row,SMILES,growth
1,O=Nc1c2cccnc2n2nnc3ccc(Cl)cc3c12,-69.4% (active)
2,O=C1Nc2cc(Cl)ccc2/C1=C\c1c(-c2ccc(F)cc2)nc2ccccn12,-7.93% (active)
3,CC(=O)Nc1nc(N)nc(NC(C)=O)c1N=O,118%
4,O=S(=O)(Nc1ccc2ccccc2c1)c1ccc(-c2cnc(C3CC3)o2)cc1,6.05% (active)
5,Cc1nn(-c2nc3ccccc3[nH]2)c2c1C(c1ccc(O)cc1)CC(=O)N2 (stereo not given),92.8%
6,CCC(CC)(N(CC(=O)O)CC(=O)O)C(CC)(CC)N(CC(=O)O)CC(=O)O,127%
7,O=C(Cn1cc(CN2C(=O)c3ccc([N+](=O)[O-])cc3C2=O)nn1)Nc1ccccc1Br,111%
8,O=C(/C=C/c1ccccc1)C(Br)C(Br)c1ccccc1 (stereo not given),-38.1% (active)
9,COc1ccc(C(C)=O)cc1N1C(=O)C2C(C1=O)C1(c3ccccc3)C(=O)C2(c2ccccc2)C(c2ccc(C)cc2)=C1c1ccc(C)cc1 (stereo not given),13.9%
10,CCCCCCC(CCCC)COC(=O)c1ccc(Cl)cc1 (stereo not given),96.2%
11,CCCCCCCCCCCC[S+](C)CC(=O)[O-] (stereo not given),-53.1% (active)
12,CC1C(c2ccccc2)OCCN1C(=S)Nc1ccc(S(=O)(=O)N2CCCCC2)cc1 (stereo not given),80.4%
13,COc1ccc(-c2cc(=O)oc3ccc(Cl)cc23)cc1F,26.5%
14,CS(=O)(=O)c1ccc(-c2nc3ccccn3c2-c2nc3ccc([N+](=O)[O-])cc3[nH]2)cc1,104%
15,CS(=O)(=O)Nc1ccc([N+](=O)[O-])cc1Oc1ccccc1,100%
16,Cc1c(Br)cccc1NC(=O)c1sc2nc3c(cc2c1N)CN(Cc1ccccc1)CC3,16.8%
17,NC(N)=Nc1ccc(Oc2cccc(Nc3ccc(Br)c(C(F)(F)F)c3)c2)cn1,-80.3% (active)
18,CC(NCCC(c1ccccc1)c1ccccc1)c1ccccc1 (stereo not given),49%
19,Cc1cc(C(=O)/C=C/c2ccc[nH]2)ccc1-n1ccc(C(F)(F)F)n1,90.2%
20,NC1=CC(=O)C(=O)c2cccnc21,81.3%
